Experimental findings from ChEMBL document CHEMBL3988442, “University of Dundee, Small-Polar-MMV Screening Library” (2021) are described below.

Out of some 48,000 compounds screened, about 13,000 (27%) showed an effect of 50% or more. This is one part of the list.

The subject of the assay is Wolbachia pipientis. As to the kind of experiment: Anti-Wolbachia Cell-Based Screen. The assay is classed as functional. Details: scale not given: in the data most compounds retested in dose-response had high values. The following applies: 5 µM.
For the molecule `CCS(=O)(=O)c1ncc(CN(C)Cc2cccc(OC)c2)n1CCOC`, the “Percent Effect” value is recorded as -4.749%. As for `Oc1ccccc1N1CCN(c2ncnc3sc4c(c23)CCNC4)CC1`, the figure is -35.6%. In the case of `Cc1n[nH]c(C)c1CNC(=O)NC1CCCCC1`, the “Percent Effect” value was -5.785%.

Turning to `COC(=O)N1CCC2(CC1)CC(c1ccccc1)CN(C)C2` (stereo not given), the “Percent Effect” value was -13.78%. Regarding `CCCN1Cc2ccccc2CC1C(=O)NC` (stereo not given), the “Percent Effect” value is recorded as -1.794%. Consider `CCc1noc(CN(C)CCC(=O)Nc2ccc(Cl)cc2)n1`, for which the “Percent Effect” value amounted to -6.397%.

For the molecule `Cc1ccc(Cl)cc1N1CCC(CNC(=O)CCn2ccnn2)C1` (stereo not given), the “Percent Effect” value is given as 3.758%. With `CC(C)Oc1ccccc1C(=O)NCCc1nncn1C`, the “Percent Effect” value is listed as -7.55%. The value for `CN(C)C(CNC(=O)c1cc2c([nH]c1=O)CCCC2=O)c1ccsc1` (stereo not given) was 7.24%. The value for `N#Cc1cccnc1NCc1ccc(S(=O)(=O)NC2CC2)cc1` was -3.149%; that for `O=C(N1CC(c2cccnc2)C1)C1(c2ccc(F)cc2)CCOCC1` was 1.587%; that for `COc1ccc(C(CO)NC(=O)Nc2cccnc2)cc1` (stereo not given) was -17.84%.

For the molecule `CN(Cc1ccc(-n2cncn2)cc1)Cc1ncc[nH]1`, the “Percent Effect” value was -14.86%.

As for `Cc1cc(C(=O)NC2CCc3c(ccc(=O)n3CC3CC3)C2)no1` (stereo not given), the “Percent Effect” value is reported as 117.2%. As for `NS(=O)(=O)N1CCc2ccc(NC(=O)CCc3ccncc3)cc21`, the figure is -8.791%; as for `O=C(C1CC(F)(F)C1)N1CC[C@H]2OCC[C@@]2(COCC2CC2)C1`, -8.729%; as for `CCC(=O)N(CCN(C)C)Cc1ccc(F)c(F)c1`, 182.8%. For `Cc1c[nH]nc1C1CCN(C(=O)CC2CCCC2)C1` (stereo not given), the “Percent Effect” value was 140.5%. As for `CC(C)(C)n1ncc(NCC(O)c2ccccc2C(F)(F)F)c(Cl)c1=O` (stereo not given), the figure is 100.7%; as for `Cc1nn(C)cc1Cn1cc(Cl)c(N)n1`, -32.62%. On to `CNC(=O)CNC(=O)CC1C(=O)NCCN1Cc1ccccc1C` (stereo not given), for which the “Percent Effect” value was -0.8934%.

In the case of `CCN1CCCC(C)(C(=O)NCc2nncn2CCc2ccccc2)C1` (stereo not given), the “Percent Effect” value is 118.3%. As for `O=C(O)C(F)(F)F.O=C(c1ccnnc1)N1CCN2C[C@H](Oc3cccc(F)c3)C[C@H]2C1`, the figure is -26.48%; as for `CSCCNC(=O)c1coc(COc2ccc3sc(C)nc3c2)n1`, -17.64%. As for `O[C@H]1COCCN(Cc2cccc3c2OCO3)C1`, the figure is -4.774%; as for `Cc1nc(NCc2noc(C3CCCO3)n2)c2sccc2n1` (stereo not given), 146.8%; as for `CC(C)CCCC(C)NC(=O)c1ccc(OCC(N)=O)cc1` (stereo not given), -8.979%. Regarding `Cc1nn(C)c(Cl)c1S(=O)(=O)N(CC(N)=O)CC(C)C`, the “Percent Effect” value is reported as -2.815%.

Turning to `Cc1ccc2c(c1)C1(CCN(C(N)=O)CC1)CN2CC1CC1`, the “Percent Effect” value is 104%. The value for `Cc1ncsc1C(=O)N(C)Cc1ccc(Br)o1` was 23.63%. As for `CSCC[C@H](N)C(=O)NCc1cc2n(n1)CCCN(C(=O)C1CCC1)C2`, the figure is 51.59%; as for `c1ccc2c(N3CCCCC3)cnnc2c1`, -32.94%. The value for `CC(C)c1nccn1-c1cccc(C2CCCN2S(=O)(=O)N(C)C)n1` (stereo not given) was -5.176%; that for `Cc1nsc(N2CCCN(c3ccc(C#N)cn3)CC2)n1` was 7.107%; that for `CC(CNC(=O)c1cc(N2CCNC2=O)ccc1F)c1ccccc1` (stereo not given) was -2.028%.

With `C[C@@H]1CN(Cc2cc(C(F)(F)F)ccc2F)CC[C@@]1(O)C1CC1`, the “Percent Effect” value is given as 18.84%. The value for `O=c1oc(-c2ccc(F)cc2)nn1CCc1ccncc1` was -21.89%; that for `COC(=O)N1CCCCC1C(=O)N1CCCN(c2ccnc(C)c2)CC1` (stereo not given) was 2.606%; that for `CCOc1cccc(C(=O)NCCC(=O)NCc2ccncc2)c1` was 103.5%. As for `COCCN(Cc1ccccn1)C(=O)CC1OCCc2ccccc21` (stereo not given), the “Percent Effect” value is -5.998%. The value for `FC(F)(F)c1cccc(CN2CCOC[C@H](Oc3cccnc3)C2)c1` was -1.353%; that for `Cc1ccccc1CSCCn1nc2ccccn2c1=O` was 8.414%. The value for `CCOc1ccc(NC2CCN(CC(F)(F)F)C2=O)cc1C` (stereo not given) was -0.2214%. As for `O=C(Nc1ccccc1OCCc1ccccn1)N1CCOCC(O)C1` (stereo not given), the figure is 83.92%; as for `CCN(Cc1cccc2c1OCO2)C(=O)Nc1cn[nH]c1`, 109.5%. Consider `COc1ccc(CNCC2CC2)cc1F`, for which the “Percent Effect” value is reported as 0.5807%. The value for `CN(C)CCNc1cc(-c2ccc[nH]c2=O)c2cc[nH]c2n1` was 6.813%. The value for `CC(C)Cc1noc(CN2CCCN(C(=O)c3cccc(Cl)c3)CC2)n1` was -52.16%; that for `CC(C)C(c1cccnc1)N(C)C(=O)Cc1c(F)cccc1F` (stereo not given) was 1.062%; that for `O=C(c1ccccc1F)N1CCN(c2ccc(-n3cccn3)nn2)CC1` was 5.073%. As for `CCc1noc(C(C)N2CCN(Cc3cnc(C)cn3)CC2)n1` (stereo not given), the figure is 14.64%; as for `O=C(c1cnccn1)N1C[C@@H]2[C@@H](C1)OCC(=O)N2CC1CCCC1`, -6.759%.

Take `Cn1cc(CN2CC[C@H]3O[C@H](C(=O)Nc4cnccn4)CC[C@H]32)cn1.O=C(O)C(F)(F)F`: the “Percent Effect” value is recorded as 123.6%. As for `Cl.NCC(=O)N1CCCC1c1n[nH]cc1-c1ccccc1F` (stereo not given), the figure is 132.3%; as for `CCc1ccc(C(=O)N(CC)Cc2ccoc2)cc1S(C)(=O)=O`, 18.17%; as for `COCCN(C)Cc1ccc(OC)c(OC(F)F)c1`, -5.242%. The value for `CCS(=O)(=O)NCCNc1c(C#N)cnc2c(C)cc(F)cc12` was -8.935%; that for `CC(C)N(C)Cc1n[nH]c2c1CCN(C(=O)c1cc[nH]n1)C2` was 93.85%; that for `NC(=O)N1CCCN(C(=O)Nc2cc(-n3cccc3)ccc2F)CC1` was -14.58%. `O=C(CCc1ccccc1)N1CCn2cc(CN3CCCC3)nc2C1`: the “Percent Effect” value is on record as 5.739%. As to `Cc1cccc(CN2C[C@@H]3CN(C(=O)c4ccsc4)C[C@@H]3C2=O)n1.O=C(O)C(F)(F)F`, the “Percent Effect” value is on record as -3.63%.

For the molecule `Cc1ccc(-n2cnc(Cl)c2CO)cc1`, the “Percent Effect” value is given as 81.89%. `CS(=O)(=O)c1nccn1Cc1ccc(C(N)=O)cc1`: the “Percent Effect” value is listed as -9.833%. As for `CC(C(=O)N(C)C1CCCCC1)S(=O)(=O)Cc1csc(-c2cccs2)n1` (stereo not given), the figure is -23.89%; as for `COCC1CCN(C(=O)c2cc(O)nc(CC(C)C)c2)CC1`, 9.231%; as for `CNC(=O)C1CN(C)CCN(C(=O)CCn2nnc3ccccc32)C1` (stereo not given), 120.6%. As for `CN(Cc1cc(Cl)cc2cccnc12)CC1CCN(CCO)CC1`, the figure is -4.482%; as for `COCCC1(C(=O)O)CCCN(c2cc(C)c3ccccc3n2)C1` (stereo not given), -9.375%; as for `CCOc1ccccc1N1CCN(C(=O)NCc2cc[nH]n2)CC1`, 100.3%. As for `Cn1c(CS(=O)(=O)c2ccc(Cl)cc2)cc(=O)n(C)c1=O`, the figure is 2.461%; as for `CC1COCCN1C(=O)c1cnccn1` (stereo not given), 93.18%; as for `CC(C)(C)OC(=O)NC1CCC(NC(=O)c2ccc[nH]2)CC1` (stereo not given), -46.12%. Consider `Cc1noc([C@@H]2C[C@H]3CN(CC4CCOCC4)C[C@H]3O2)n1.O=C(O)C(F)(F)F`, for which the “Percent Effect” value is 45.83%.

Consider `CNC(=O)C1(c2cnccn2)CCCN1C(=O)c1ccccc1` (stereo not given), for which the “Percent Effect” value stood at 95.42%. As for `CCCS(=O)(=O)NCC1OCCc2cn(CC3CCOCC3)nc21` (stereo not given), the figure is -15.6%.

Consider `Cc1nc(NC(=O)C2(C)CN(C)CCO2)sc1C.Cl` (stereo not given), for which the “Percent Effect” value was 123.3%. Consider `CCN(CC)C(CNS(=O)(=O)c1ccc(C(=O)NC)cc1)c1ccco1` (stereo not given), for which the “Percent Effect” value came out at 0.6188%. As for `NC(=O)N1CCCN(CCc2nc(-c3cccc(Cl)c3)no2)CC1`, the figure is 5.099%; as for `CN1CC(c2ccccc2)CC12CCN(C(=O)c1ccc(F)cc1)CC2` (stereo not given), -4.742%; as for `CNC(=O)[C@@H]1CCO[C@@H]2CCN(CCc3ccccc3)C[C@H]21.O=C(O)C(F)(F)F`, 100.2%.

As to `O=C(c1cc(COc2ccc3c(c2)OCO3)[nH]n1)N1CCSCC1`, the “Percent Effect” value amounted to 4.191%.

Take `c1ccc(-c2cnc(CNC3CCCN(c4cccnn4)C3)o2)cc1` (stereo not given): the “Percent Effect” value is reported as -8.343%. `CC1CCN(CC(O)CNc2ccc(Cl)cn2)CC1` (stereo not given): the “Percent Effect” value is listed as 15.58%. `O=C(Nc1ccc2occc2c1)N1CCCC(O)(CO)CC1` (stereo not given): the “Percent Effect” value is on record as -15.39%.

On to `COc1ccc(C)c2c1N(C(=O)c1ccc3nnc(C)n3c1)CCC2`, for which the “Percent Effect” value is recorded as -2.27%.

Take `Cc1nccnc1N1CC[C@@H](NC(=O)c2cnccn2)[C@H](O)C1`: the “Percent Effect” value is recorded as -17.03%.

With `CC(=O)Nc1nc(C(=O)N2CCCC(n3cncn3)C2)cs1` (stereo not given), the “Percent Effect” value was found to be 110.6%. Consider `O=C(NCc1ccccc1)[C@@H]1Cc2[nH]cnc2CN1CC1CC1`, for which the “Percent Effect” value is recorded as 2.59%. As for `CC(c1ncc(-c2ccccc2)o1)N1CCN(C(=O)N(C)C)CC1` (stereo not given), the “Percent Effect” value was 106.8%. As to `Cc1ccc(OCC(=O)Nc2cnccc2SCCCO)cc1C`, the “Percent Effect” value came to -7.18%. For the molecule `Cc1ncccc1CNC(CCO)C1CCCCC1` (stereo not given), the “Percent Effect” value amounted to 3.816%. The value for `CCC(O)Cn1nc(-c2ccc(C(=O)O)cc2)cc1-c1cccc(F)c1` (stereo not given) was 112%. As to `COc1cccc(N2Cc3nc(=O)[nH]n3C2=O)c1`, the “Percent Effect” value is -15.51%. As for `Cc1nn(C)c(C)c1OCC(=O)NCc1cccc(CO)c1`, the figure is -2.193%; as for `COc1ccc(S(N)(=O)=O)cc1C(=O)N(C)Cc1cc(C)on1`, 5.855%.
